A short description of experiment [1]: Wnt pathway potentiators raising nuclear beta-catenin – imaging, WNT3A-conditioned medium, mouse C2C12, NPC library, primary screen (AID 1117326; in the data active = nuclear beta-catenin stimulation mostly above about 4.2%, no sharp cut-off; inactive = mostly below about 10%; also: reference of the scale not given here). The conditions noted are these: stronger effect = higher value.
A short description of experiment [2]: stimulators of insulin release from INS-1E, primary screen, cell-based, 5 mM glucose, NPC library (AID 1117329;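 active = compound raises insulin release from rat beta cells at 5 mM glucose, no numeric limit stated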; also: reference of the scale not given here). The conditions noted are these: rat INS-1E insulin secretion, at 10 µM, stronger effect = higher value.
Experiment [3] is described as follows: growth inhibition of GSK3B-pretreated HCT116 cells – cell-based, CellTiter-Glo, 0.2 to 20 µM (AID 1117336;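 active = compounds lowering colon cancer cell viability after pretreatment blocking the GSK3B kinase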). The note with it: HCT116 viability after GSK3B inhibitor, at 20 µM, stronger effect = higher value. In general terms: Cellular ATP, detected with luciferase, serves as a proxy for viable cell number.
Experiment [4] can be described thus: inhibition of endothelial tube formation, primary screen, imaging, VEGF stimulated, CD31 staining, tube area, NPC library (AID 1117340). The conditions noted are these: VEGF-stimulated ADSC/ECFC co-culture, at 10 µM, stronger effect = higher value.
A short description of experiment [5]: GLP1 release stimulators, primary, NCI-H716, NPC library (AID 1117341;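 active = compound raises GLP1 secretion from the human gut endocrine cells, with no numeric limit stated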; also: reference of the scale not given here). The note with it: NCI-H716 cells, at 10 µM, stronger effect = higher value.
A short description of experiment [6]: HCT116 colon cancer cell growth inhibition, primary screen, CellTiter-Glo luminescence, NPC library (AID 1117342;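 active = compounds that lower survival of HCT116 colon cancer cells in the luminescence readout, no numeric limit stated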). The conditions noted are these: at 20 µM (top of the series).
Experiment [7] in a line: reduced SW480 viability measured with CellTiter-Glo, NPC library, primary (AID 1117343;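 active = compounds that lower viability of the colon cancer cells in the luminescence readout, with no numeric limit stated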). The conditions noted are these: CellTiter-Glo luminescence; at 20 µM (top of the series).
The nature of experiment [8]: NPC library primary testing for decreased DLD-1 cell viability via CellTiter-Glo (AID 1117346;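 active = compounds that lower survival of DLD-1 colon cancer cells in the luminescence readout, no cutoff given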). The conditions noted are these: DLD-1 viability, CellTiter-Glo luminescence; at 20 µM (top of the series).

Results on 16 molecules are retold here after PubChem BioAssay.

Calls of active or inactive are those of the source.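 The calls were made as follows, unless noted: active = compound that reduces growth-factor-driven endothelial tube area in a mixed cell culture, no cutoff stated; inactive = the rest.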

In the case of `OC1(c2ccc(Cl)cc2)CCNCC1`, the nuclear beta-catenin stimulation in experiment [1] (at 10 µM) is -0.1% (inactive); in experiment [1] (stimulation, at 2 µM), -1.2%. The insulin secretion stimulation in experiment [2] is 6.1% (inactive). The viability decrease in experiment [3] was 13.1% (inactive). The tube area decrease in experiment [4] is 7.8% (inactive). The GLP1 secretion stimulation in experiment [5] is 1.3% (inactive). Further, the inhibition of viability in experiment [6] was 23.2% (inactive). Also, the viability decrease (inhibition) in experiment [7] is 30.5% (inactive); in experiment [8], 8.8% (inactive).

As for `CC(C)[C@H]1CC[C@H](C)C[C@H]1O`, the nuclear beta-catenin stimulation is -2.2% (inactive) in experiment [1] (at 10 µM) and -0.8% in experiment [1] (stimulation, at 2 µM). Further, in experiment [2], the insulin secretion stimulation was 2.4% (inactive). For the same molecule, the viability decrease in experiment [3] was 2% (inactive). For the same molecule, in experiment [4], the tube area decrease was -11.4% (inactive). The GLP1 secretion stimulation in experiment [5] is 7.7% (inactive). Also, in experiment [6], the inhibition of viability was 8.8% (inactive). The viability decrease (inhibition) in experiment [7] is 17.2% (inactive); in experiment [8] it was 5.7% (active).

For `CCCN(CCC)C(=O)C(CCC(=O)OCCCN1CCN(CCOC(=O)Cc2c(C)n(C(=O)c3ccc(Cl)cc3)c3ccc(OC)cc23)CC1)NC(=O)c1ccccc1` (centres undefined), the nuclear beta-catenin stimulation in experiment [1] (at 10 µM) is 51% (active); in experiment [1] (stimulation, at 2 µM), -0.4%. Moreover, the insulin secretion stimulation in experiment [2] was 0.4% (inactive). In experiment [3], the viability decrease was 113% (active). The tube area decrease in experiment [4] was 25.9% (inactive). The GLP1 secretion stimulation in experiment [5] was 3.5% (inactive). The inhibition of viability in experiment [6] is 113% (active). The viability decrease (inhibition) in experiment [7] was 120% (active); in experiment [8], 93.3% (active).

`CC(=O)N/N=C/c1ccc([N+](=O)[O-])o1`: the nuclear beta-catenin stimulation in experiment [1] (at 10 µM) is 9.9% (inactive); in experiment [1] (stimulation, at 2 µM), -0.2%. Further, in experiment [2], the insulin secretion stimulation was -3.3% (inactive). Besides, in experiment [3], the viability decrease was 16.4% (inactive). Also, the tube area decrease in experiment [4] is 20.9% (inactive). Also, the GLP1 secretion stimulation in experiment [5] was 5.7% (inactive). In addition, the inhibition of viability in experiment [6] is 9% (inactive). Also, the viability decrease (inhibition) in experiment [7] was 104% (active); in experiment [8] it was 80.5% (active).

Turning to `Cc1ccc(S(=O)(=O)NC(=O)NC2CCCC2)cc1`, the nuclear beta-catenin stimulation was 0.2% (inactive) in experiment [1] (at 10 µM) and 0.6% in experiment [1] (stimulation, at 2 µM). Further, the insulin secretion stimulation in experiment [2] is 15.2% (inactive). In experiment [3], the viability decrease was -1.25% (inactive). The tube area decrease in experiment [4] is -10.7% (inactive). Besides, in experiment [5], the GLP1 secretion stimulation was -0.4% (inactive). Further, the inhibition of viability in experiment [6] is -18.5% (inactive). Also, the values for the viability decrease (inhibition) in experiment [7] and in experiment [8] were 44.9% (inactive) and 9.95% (inactive), respectively.

As for `CCCC(=O)OC[C@@H](OC(=O)CCC)[C@@H](OC(=O)CCC)[C@H](Cn1c2nc(=O)[nH]c(=O)c-2nc2cc(C)c(C)cc21)OC(=O)CCC`, the nuclear beta-catenin stimulation in experiment [1] (at 10 µM) was -0.4% (inactive); in experiment [1] (stimulation, at 2 µM) it was 2.2%. Further, in experiment [2], the insulin secretion stimulation is 1.9% (inactive). Further, the viability decrease in experiment [3] was 39.1% (inactive). Moreover, in experiment [4], the tube area decrease was 14.1% (inactive). Besides, in experiment [5], the GLP1 secretion stimulation was 2.6% (inactive). The inhibition of viability in experiment [6] is 11.7% (inactive). The viability decrease (inhibition) in experiment [7] is 25.5% (inactive); in experiment [8], 24.5% (inactive).

With `C[C@@H](N)C(=O)O`, the nuclear beta-catenin stimulation is 1.4% (inactive) in experiment [1] (at 10 µM) and 0% in experiment [1] (stimulation, at 2 µM). Moreover, the insulin secretion stimulation in experiment [2] is -2.7% (inactive). The viability decrease in experiment [3] was 9% (inactive). For the same molecule, the tube area decrease in experiment [4] is 15.4% (inactive). Also, the GLP1 secretion stimulation in experiment [5] is 5.9% (inactive). In addition, in experiment [6], the inhibition of viability was 11.2% (inactive). Also, the viability decrease (inhibition) in experiment [7] was 44.4% (inactive); in experiment [8] it was 20.8% (inactive).

On to `COC(=O)c1cc(Cl)c(NC(C)=O)cc1OC`, for which the nuclear beta-catenin stimulation is 1.9% (inactive) in experiment [1] (at 10 µM) and 0.7% in experiment [1] (stimulation, at 2 µM). For the same molecule, the insulin secretion stimulation in experiment [2] was 0.95% (inactive). In addition, the viability decrease in experiment [3] is -12.1% (inactive). Besides, the tube area decrease in experiment [4] was -7.7% (inactive). In addition, the GLP1 secretion stimulation in experiment [5] is 1.2% (inactive). Also, the inhibition of viability in experiment [6] is -1.4% (inactive). Further, the viability decrease (inhibition) in experiment [7] is -23.1% (inactive); in experiment [8] it was -11.9% (inactive).

Turning to `O=C(O)Cc1ccccc1Oc1ccc(Cl)cc1Cl`, the nuclear beta-catenin stimulation in experiment [1] (at 10 µM) is 0.5% (inactive); in experiment [1] (stimulation, at 2 µM), 0.7%. For the same molecule, the insulin secretion stimulation in experiment [2] was 1.5% (inactive). In addition, the viability decrease in experiment [3] was -7.6% (inactive). In addition, the tube area decrease in experiment [4] was 3.2% (inactive). In addition, the GLP1 secretion stimulation in experiment [5] is 1% (inactive). Further, in experiment [6], the inhibition of viability is -0.8% (inactive). The viability decrease (inhibition) was -5% (inactive) in experiment [7] and 5.9% (inactive) in experiment [8].

As to `CCN(CC)CCOc1ccc(C(O)(Cc2ccc(Cl)cc2)c2ccc(C)cc2)cc1` (centres undefined), the nuclear beta-catenin stimulation is 8.8% (inactive) in experiment [1] (at 10 µM) and 1.9% in experiment [1] (stimulation, at 2 µM). For the same molecule, in experiment [2], the insulin secretion stimulation was 0.1% (inactive). Moreover, in experiment [3], the viability decrease was 101% (active). Also, in experiment [4], the tube area decrease was 107% (active). The GLP1 secretion stimulation in experiment [5] is 31.5% (active). Besides, the inhibition of viability in experiment [6] is 102% (active). In addition, the viability decrease (inhibition) is 122% (active) in experiment [7] and 101% (active) in experiment [8].

As to `CCC(C(=O)NC(=O)NC(C)=O)c1ccccc1` (centres undefined), the nuclear beta-catenin stimulation in experiment [1] (at 10 µM) was 0.9% (inactive); in experiment [1] (stimulation, at 2 µM), 0.2%. The insulin secretion stimulation in experiment [2] was 0.6% (inactive). For the same molecule, in experiment [3], the viability decrease was 78.3% (active). In addition, in experiment [4], the tube area decrease is 7.5% (inactive). Also, the GLP1 secretion stimulation in experiment [5] is -4.7% (inactive). In addition, the inhibition of viability in experiment [6] was 46.2% (inactive). The values for the viability decrease (inhibition) in experiment [7] and in experiment [8] were 70.3% (active) and 6.1% (inactive), respectively.

In the case of `COC(=O)c1cc(Cl)ccc1NS(=O)(=O)C(F)(F)F`, the nuclear beta-catenin stimulation in experiment [1] (at 10 µM) was -1.2% (inactive); in experiment [1] (stimulation, at 2 µM), -1.2%. Further, in experiment [2], the insulin secretion stimulation was 1.8% (inactive). For the same molecule, the viability decrease in experiment [3] was 17.5% (inactive). In experiment [4], the tube area decrease was -6.9% (inactive). In addition, the GLP1 secretion stimulation in experiment [5] is -0.4% (inactive). The inhibition of viability in experiment [6] is 8.93% (inactive). For the same molecule, the viability decrease (inhibition) in experiment [7] is 30.2% (inactive); in experiment [8] it was -4.9% (inactive).

For the molecule `O=C(Cn1ccnc1[N+](=O)[O-])NCc1ccccc1`, the nuclear beta-catenin stimulation in experiment [1] (at 10 µM) was -0.6% (inactive); in experiment [1] (stimulation, at 2 µM), 0.4%. The insulin secretion stimulation in experiment [2] was -1.9% (inactive). Besides, the viability decrease in experiment [3] was -22.5% (inactive). The tube area decrease in experiment [4] was -8.5% (inactive). Also, in experiment [5], the GLP1 secretion stimulation was -4.4% (inactive). Moreover, in experiment [6], the inhibition of viability is 1.8% (inactive). The viability decrease (inhibition) is 7.9% (inactive) in experiment [7] and 1% (inactive) in experiment [8].

`COc1ccc([C@@H]2CC(=O)c3c(O)cc(O[C@@H]4O[C@H](CO[C@@H]5O[C@@H](C)[C@H](O)[C@@H](O)[C@@H]5O)[C@@H](O)[C@H](O)[C@@H]4O)cc3O2)cc1O`: the nuclear beta-catenin stimulation in experiment [1] (at 10 µM) was 1.6% (inactive); in experiment [1] (stimulation, at 2 µM), 2.4%. For the same molecule, the insulin secretion stimulation in experiment [2] was -0.9% (inactive). Further, in experiment [3], the viability decrease is -10.2% (inactive). In experiment [4], the tube area decrease is -4.7% (inactive). Besides, the GLP1 secretion stimulation in experiment [5] was -1% (inactive). In experiment [6], the inhibition of viability is -1.6% (inactive). Also, the figures for the viability decrease (inhibition) in experiment [7] and in experiment [8] were -2.4% (inactive) and 41.4% (inactive), respectively.

In the case of `Oc1ccccc1`, the nuclear beta-catenin stimulation in experiment [1] (at 10 µM) is -0.4% (inactive); in experiment [1] (stimulation, at 2 µM), 0.2%. Also, in experiment [2], the insulin secretion stimulation is -0.2% (active). The viability decrease in experiment [3] was -6.9% (inactive). Also, the tube area decrease in experiment [4] was -36.6% (inactive). Besides, in experiment [5], the GLP1 secretion stimulation was 0.5% (inactive). In addition, the inhibition of viability in experiment [6] is -11.1% (inactive). Besides, the viability decrease (inhibition) is 42.7% (inactive) in experiment [7] and 0.9% (inactive) in experiment [8].

As for `CC(=O)OCC(=O)Nc1cc(C#N)cc(NC(=O)COC(C)=O)c1Cl`, the nuclear beta-catenin stimulation in experiment [1] (at 10 µM) was -0.4% (inactive); in experiment [1] (stimulation, at 2 µM) it was -1.4%. In experiment [2], the insulin secretion stimulation was 4% (inactive). The viability decrease in experiment [3] was -0.6% (inactive). The tube area decrease in experiment [4] was -12.8% (inactive). In addition, the GLP1 secretion stimulation in experiment [5] is 3.3% (inactive). Also, the inhibition of viability in experiment [6] is 0.9% (inactive). Moreover, the viability decrease (inhibition) in experiment [7] is -20.3% (inactive); in experiment [8] it was 1.6% (inactive).
